Holding throughout (assay type): functional
The subject of assay [1] is Plasmodium falciparum. The experiment in a line: GSK_TCMDC: Inhibition of Plasmodium falciparum 3D7 in whole red blood cells, using parasite LDH activity as an index of growth. Test compounds present at 2uM.
The subject of assay [2] is Plasmodium falciparum. In words: GSK_TCMDC: Inhibition of Plasmodium falciparum Dd2 in whole red blood cells, using parasite LDH activity as an index of growth. Test compounds present at 2uM.
Another assay relates to HepG2. In words: GSK_TCMDC: Percent inhibition of human HepG2 cell line. Test compounds present at 10uM.

The structures appear in SMILES notation.

For `COc1cc(C(=O)N2CCOC(CCN3CCC(Cc4ccc(F)cc4)CC3)(c3ccc(Cl)c(Cl)c3)C2)cc(OC)c1OC` (configuration not stated), the Inhibition with Plasmodium falciparum [1] is on record as 88%; in the assay with Plasmodium falciparum [2], 58%; with HepG2, 44%.
Turning to `CN(C)Cc1cccc(-c2ccc(NC(=O)c3ccc4c(=O)n(C5CCCCC5)cnc4c3)cc2)c1`, the Inhibition with Plasmodium falciparum [1] came to 96%; in the assay with Plasmodium falciparum [2] it was 53%; in the assay with HepG2 it was 92%.
For `O=C(C1CC1)N1c2ccccc2CCc2ccccc21` the same measures were 98%, 57% and 40%.
For `Cc1onc(-c2c(F)cccc2Cl)c1C(=O)Nc1ccccc1I` the same measures were 99%, 52% and 0%.
Regarding `CCCc1cc(OC)c(CC2c3cc(O)c(Cl)cc3CCN2C)cc1OC.Cl` (configuration not stated), the figures for the Inhibition in the assay with Plasmodium falciparum [1], in the assay on Plasmodium falciparum [2] and in the assay on HepG2 were 100%, 99% and 19%, respectively.
In the case of `CC(C)CNCc1ccc(-c2cccc(-c3nc4ccccc4[nH]3)c2)cc1.O=C(O)C(F)(F)F`, the results for the Inhibition with Plasmodium falciparum [1], in the assay on Plasmodium falciparum [2] and in the assay on HepG2 were 99%, 98% and 53%, respectively.
For `Cc1nc(C)c(CC(=O)Nc2ccc(-c3ccc(-c4nc5cc(C(F)(F)F)ccc5[nH]4)s3)cc2)s1`, the Inhibition with Plasmodium falciparum [1] was found to be 90%; with Plasmodium falciparum [2] it was 29%; with HepG2, 57%.
`CC(C)(C)c1ccc(CN2CCC(CNC(=O)c3cc(-c4cccc(F)c4)cs3)C2)cc1.O=C(O)C(F)(F)F` (configuration not stated): the Inhibition in the assay on Plasmodium falciparum [1] was 100%; with Plasmodium falciparum [2], 55%; in the assay on HepG2, 32%.
As for `N#Cc1ccc(N/C(=N\c2cccc(Cl)c2Cl)NCc2ccc(Cl)cc2Cl)c(O)c1`, the Inhibition with Plasmodium falciparum [1] was 97%; with Plasmodium falciparum [2], 75%; in the assay on HepG2 it was 3%.
The like results for `CCCCCc1cc(OC(C)=O)c2c(c1)OC(C)(C)C=C2C1=CCN(Cc2ccccc2)CC1.O=C(O)/C=C/C(=O)O` were, in that order, 97%, 88% and 14%.
For `Clc1ccc(CNc2ccnc(NCCc3coc4ccccc34)n2)c(Cl)c1` the same measures were 86%, 39% and 26%.
The like results for `CC(C)(C)n1nnnc1C(c1cccnc1)N(Cc1ccccc1)Cc1ccc(Cl)cc1` (configuration not stated) were, in that order, 96%, 17% and 0%.
`NC(=O)c1ccccc1Nc1nc(Nc2ccc(N3CCOCC3)cc2)ncc1[N+](=O)[O-].O=C(O)C(F)(F)F`: the Inhibition in the assay on Plasmodium falciparum [1] is on record as 98%; in the assay on Plasmodium falciparum [2], 96%; with HepG2, 53%.
For `CCOC(=O)c1cncc(/C=C/c2cc(C)cnc2N)c1` the same measures were 86%, 3% and 4%.
Turning to `CC1(CCCCN2CCC(Oc3ccc(F)cc3F)CC2)C(=O)Nc2ccccc21.Cl` (configuration not stated), the figures for the Inhibition in the assay on Plasmodium falciparum [1], in the assay on Plasmodium falciparum [2] and in the assay with HepG2 were 99%, 6% and 6%, respectively.
As to `Oc1cccc(Nc2nc(NCc3ccccc3)c3ccccc3n2)c1`, the figures for the Inhibition in the assay on Plasmodium falciparum [1], with Plasmodium falciparum [2] and with HepG2 were 95%, 99% and 21%, respectively.
Turning to `O=C(Nc1cccc(F)c1)N1CCC(CN2CCOC(c3ccccc3)(c3ccccc3)C2)CC1`, the Inhibition in the assay with Plasmodium falciparum [1] is 96%; in the assay on Plasmodium falciparum [2] it was 97%; with HepG2, 12%.
The like results for `COc1cccc(C2CCN(CCN3CCC(NC(=O)c4ccc(-c5ccc(C(F)(F)F)cc5)cc4)CC3)CC2)c1` were, in that order, 99%, 99% and 46%.
As to `COc1cc(OC)cc(C(=O)Nc2cccc(-c3cn4ccc(C)cc4n3)c2)c1`, the values for the Inhibition in the assay with Plasmodium falciparum [1], in the assay on Plasmodium falciparum [2] and in the assay with HepG2 were 86%, 45% and 4%, respectively.
As to `C=CCn1c(=N)c(C(=O)NC2CCCCC2)cc2c(=O)n3cccc(C)c3nc21`, the values for the Inhibition in the assay on Plasmodium falciparum [1], in the assay on Plasmodium falciparum [2] and in the assay with HepG2 were 92%, 58% and 0%, respectively.
Regarding `CCCCc1ccc(C(=O)Nc2ccc3nc(N4CCN(CC)CC4)cc(C)c3c2)cc1`, the figures for the Inhibition in the assay on Plasmodium falciparum [1], with Plasmodium falciparum [2] and with HepG2 were 91%, 13% and 32%, respectively.
With `O=C(Cn1c(CCc2cccc(F)c2F)nc(=O)c2ccccc21)N(CCCN1CCCCC1)Cc1ccc(-c2ccc(C(F)(F)F)cc2)cc1.O=C(O)C(O)C(O)C(=O)O`, the Inhibition in the assay on Plasmodium falciparum [1] is given as 100%; with Plasmodium falciparum [2], 94%; in the assay with HepG2 it was 100%.
As to `Cc1[nH]c(C)c(-c2ccc(OCc3ccc(OC(F)(F)F)cc3)nc2)c(=O)c1Br`, the figures for the Inhibition in the assay with Plasmodium falciparum [1], in the assay on Plasmodium falciparum [2] and with HepG2 were 98%, 97% and 10%, respectively.
On to `Cl.O=c1cc(NCCNCc2cccc(-c3ccccc3)c2)[nH]c2ccccc12`, for which the figures for the Inhibition with Plasmodium falciparum [1], in the assay on Plasmodium falciparum [2] and in the assay with HepG2 were 93%, 68% and 0%, respectively.
As to `c1ccc(Oc2ccc(Nc3ccnc4ccc(-c5ccccn5)cc34)cc2)cc1`, the Inhibition with Plasmodium falciparum [1] stood at 80%; in the assay with Plasmodium falciparum [2], 10%; with HepG2, 4%.
Consider `Cl.Oc1ccc(Cc2cc(Oc3c(I)cc(CCc4ncc[nH]4)cc3I)ccc2O)cc1`, for which the results for the Inhibition in the assay with Plasmodium falciparum [1], in the assay with Plasmodium falciparum [2] and in the assay with HepG2 were 100%, 32% and 10%, respectively.
Regarding `CCCN1CCC2(CC1)NC(C(=O)NCCC(C)C)Cc1c2[nH]c2cc(Cl)ccc12` (configuration not stated), the Inhibition amounted to 86% in the assay on Plasmodium falciparum [1], 0% in the assay with Plasmodium falciparum [2] and 13% in the assay with HepG2.
On to `c1ccc(COc2ccc(Cn3ccc(-c4ccc(-n5ccnc5)cc4)n3)cc2)cc1.c1ccc(COc2ccc(Cn3nccc3-c3ccc(-n4ccnc4)cc3)cc2)cc1`, for which the Inhibition in the assay with Plasmodium falciparum [1] came out at 94%; in the assay on Plasmodium falciparum [2], 67%; with HepG2 it was 2%.
For `CCCCC(=O)Nc1nc2ccc([N+](=O)[O-])cc2s1` the same measures were 91%, 69% and 9%.
Consider `Cc1cccc2nc(-c3cccc(-c4cccc(NC(=O)Nc5ccsc5)c4)c3)[nH]c12`, for which the Inhibition with Plasmodium falciparum [1] was found to be 100%; in the assay on Plasmodium falciparum [2] it was 41%; in the assay with HepG2, 15%.
With `COc1ccc2nc3cc(Cl)ccc3c(NCCN(C)C)c2c1`, the values for the Inhibition with Plasmodium falciparum [1], in the assay with Plasmodium falciparum [2] and in the assay on HepG2 were 100%, 100% and 4%, respectively.
For `CCc1cccc(-n2c(=O)c3cccnc3n2CC(=O)NC2CCCC2)c1`, the Inhibition is 94% in the assay with Plasmodium falciparum [1], 13% with Plasmodium falciparum [2] and 2% with HepG2.
With `Cl.NC1=NC2(CCCC2)C(c2ccc(Cl)c(Cl)c2)C(N)=N1` (configuration not stated), the Inhibition in the assay with Plasmodium falciparum [1] is recorded as 92%; in the assay on Plasmodium falciparum [2], 3%; in the assay with HepG2, 7%.
The like results for `Fc1ccc2[nH]c(-c3cccc(-c4ccc(CN5CCC(CCN6CCCCC6)CC5)cc4)c3)nc2c1.O=C(O)C(F)(F)F` were, in that order, 100%, 100% and 91%.
The like results for `Cc1ccc(C)c(-n2c(SCC(=O)Nc3ccc(C(N)=O)cc3)nnc2-c2cccc(Cl)c2)c1` were, in that order, 92%, 91% and 6%.
Regarding `CN(c1ccc2c(c1)nc(NCc1ccc(F)cc1)n2C)c1ccnc(Nc2ccc(CS(C)(=O)=O)cc2)n1.Cl`, the Inhibition in the assay with Plasmodium falciparum [1] worked out at 97%; in the assay on Plasmodium falciparum [2] it was 79%; in the assay with HepG2, 48%.
The like results for `CCCCCCCCc1c(C)nc(C)c(C#N)c1O` were, in that order, 97%, 96% and 0%.
The like results for `CS(=O)(=O)NCCCNCc1ccc(-c2ccc(-c3nc4cc(C(F)(F)F)ccc4[nH]3)s2)cc1.O=C(O)C(F)(F)F` were, in that order, 99%, 73% and 21%.
`COc1cc2nc(N3CCC(CNC(=O)c4ccc(-c5ccc(C(F)(F)F)cc5)cc4)CC3)nc(N)c2cc1OC`: the Inhibition in the assay on Plasmodium falciparum [1] is reported as 100%; with Plasmodium falciparum [2], 100%; in the assay on HepG2 it was 94%.
In the case of `CC(C)(C)N1CCC(N(Cc2ccc(-c3ccc(C(F)(F)F)cc3)cc2)C(=O)Cn2c(CCc3cccc(F)c3F)cc(=O)c3cccnc32)CC1.O=C(O)C(O)C(O)C(=O)O`, the Inhibition came out at 100% in the assay with Plasmodium falciparum [1], 63% in the assay with Plasmodium falciparum [2] and 100% in the assay with HepG2.
With `CC(Oc1cc(-n2cnc3ccc(NC(=O)CCN4CCCCC4)cc32)sc1C(N)=O)c1ccccc1Cl` (configuration not stated), the Inhibition stood at 99% in the assay on Plasmodium falciparum [1], 98% in the assay on Plasmodium falciparum [2] and 95% with HepG2.
For `Cc1ccc(Cn2nc(N3CCNCC3)ccc2=O)cc1NC(=O)Nc1ccc(-c2ccccc2)cc1.O=C(O)C(F)(F)F` the same measures were 94%, 20% and 46%.
The like results for `CC(=O)Nc1ccc(CN2CCC(NC(=O)c3ccc(-c4cccc(C(F)(F)F)c4)s3)CC2)cc1.O=C(O)C(F)(F)F` were, in that order, 100%, 16% and 35%.
For `Cc1ccccc1C1CCN(C2CCC(NC(=O)/C=C/c3cccc(F)c3)CC2)CC1` (configuration not stated) the same measures were 84%, 38% and 46%.
For the molecule `COc1ccc(CNCc2cccc(-c3ccc(-c4nc5ccccc5[nH]4)s3)c2)cc1.O=C(O)C(F)(F)F`, the Inhibition is 90% in the assay with Plasmodium falciparum [1], 52% with Plasmodium falciparum [2] and 14% with HepG2.
On to `Cc1cc(O)c(CN2CCN(Cc3cccs3)CC2)cc1C(C)C`, for which the results for the Inhibition with Plasmodium falciparum [1], with Plasmodium falciparum [2] and with HepG2 were 98%, 97% and 7%, respectively.
For `NC(=O)NC(=O)C=Cc1ccco1` the same measures were 97%, 0% and 32%.
As to `COc1ccc(C(=O)Nc2ccc(-c3nc4cc(C)ccc4[nH]3)cc2)cc1OC`, the values for the Inhibition in the assay with Plasmodium falciparum [1], in the assay on Plasmodium falciparum [2] and in the assay with HepG2 were 100%, 38% and 70%, respectively.
As to `CC(=O)Nc1ccc2[nH]cc(C3CCN(CCC4CCN(C(=O)/C=C/c5ccc(Cl)c(Cl)c5)CC4)CC3)c2n1`, the Inhibition in the assay with Plasmodium falciparum [1] is listed as 100%; in the assay with Plasmodium falciparum [2] it was 80%; with HepG2, 16%.
In the case of `Cn1cc(CN2CCCC(COC(c3ccccc3)c3ccccc3)C2)cn1` (configuration not stated), the Inhibition in the assay on Plasmodium falciparum [1] is given as 99%; with Plasmodium falciparum [2], 99%; with HepG2, 24%.
Consider `Cc1cccc2nc(-c3cccc(-c4ccc(CNCc5ccccc5)cc4)c3)[nH]c12.O=C(O)C(F)(F)F`, for which the Inhibition was 99% with Plasmodium falciparum [1], 100% in the assay on Plasmodium falciparum [2] and 33% with HepG2.
The like results for `Cc1cc(N[C@@H](Cc2ccccc2)C(=O)NCCc2ccccc2)nc(NCCOc2ccccc2)n1.O=C(O)C(F)(F)F` were, in that order, 95%, 14% and 10%.
For `CCCn1c(=N)c(C(=O)NCCc2ccccc2)cc2c(=O)n3cccc(C)c3nc21` the same measures were 100%, 64% and 8%.
The like results for `O=C(Nc1cccc(-c2nn3ccccc3c2-c2ccnc(Nc3cccc(F)c3)n2)c1)c1c(F)ccc(F)c1F` were, in that order, 96%, 73% and 33%.
`COc1ccc2nccc([C@@H](O)CN3CCC(NC(=O)c4cccc(C(=O)c5ccccc5)c4)CC3)c2c1`: the Inhibition turned out to be 99% in the assay with Plasmodium falciparum [1], 99% in the assay on Plasmodium falciparum [2] and 13% in the assay on HepG2.
With `O=C(Nc1cc(F)cc(F)c1)N[C@H]1CCN(CCCCCNC(=O)C2CC2c2ccc(Cl)c(Cl)c2)C1` (some centres not stated), the Inhibition was determined as 88% in the assay on Plasmodium falciparum [1], 0% in the assay with Plasmodium falciparum [2] and 24% in the assay on HepG2.
For `O=C(C=Cc1ccc(F)cc1)N1CCN(S(=O)(=O)c2ccc(Cl)cc2)CC1` the same measures were 91%, 93% and 10%.
For `Cn1c(N=C2NC3(c4ccccn4)NC(=Nc4nc5ccccc5n4C)NC3(c3ccccn3)N2)nc2ccccc21.O=C(O)C(F)(F)F` (configuration not stated) the same measures were 99%, 44% and 12%.
For `O=C(Cc1c[nH]cn1)Nc1cccc(-c2ccc(-c3nc4ccccc4[nH]3)cc2)c1` the same measures were 99%, 72% and 7%.

These data come from ChEMBL document CHEMBL1157539, “Thousands of chemical starting points for antimalarial lead identification” (Nature, 2010).
